The values that follow come from PubChem BioAssay (NCI).

The panel holds about 83,000 compounds, 20% with a hit somewhere; the sample as a whole holds those more often.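 Compound tested at a single concentration for 48 hours in 96-well plates; a percent growth value below 10 was scored as active.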 Unmarked numbers belong to inactive results. Calls of active or inactive are those of the source.

Some test systems named below: NCI-H23 lung; NCI-H322M lung; HOP-62 NSCLC; HOP-92 NSCLC; NCI-H522 lung; A549/ATCC NSCLC; 786-0 renal; COLO 205 colon; DU-145 prostate.
Common to all, as to assay: NCI-60 one-dose screen, 48 h (100 = growth as untreated, 0 = no growth, -100 = all killed)
Holding throughout (settings): 10 µM unless noted

For the compound `NC(CCc1nc2ccccc2c(=O)[nH]1)C(=O)O` (centres undefined), the growth is 105% with NCI-H23 lung; 97.8% with NCI-H322M lung; 103% in the assay with HOP-62 NSCLC; 108% in the assay with HOP-92 NSCLC; 91.7% in the assay on NCI-H522 lung; 105% in the assay with A549/ATCC NSCLC. Besides, the growth in the assay with 786-0 renal was 101%; in the assay with COLO 205 colon, 115%; in the assay on DU-145 prostate, 120%.

Turning to `CCOC(=O)c1c(Cl)c2c(n1Cc1ccccc1)-c1oncc1CCC2`, the growth was 86.9% in the assay on NCI-H23 lung; 94% with NCI-H322M lung; 80% with HOP-62 NSCLC; 84.7% with HOP-92 NSCLC; 35.7% in the assay with NCI-H522 lung; 43% with A549/ATCC NSCLC. Also, the results for the growth in the assay with 786-0 renal and in the assay with DU-145 prostate were 83.1% and 103%, respectively.

Take `O=C(Nc1ccc(F)c(Cl)c1)Nc1ccc(Cl)c(Cl)c1`: the growth in the assay with NCI-H23 lung is 86.1%; in the assay on NCI-H322M lung it was 102%; with HOP-62 NSCLC, 74.2%; in the assay with HOP-92 NSCLC, 65.1%; with NCI-H522 lung it was 66.4%; in the assay on A549/ATCC NSCLC, 71.8%. In addition, the growth with 786-0 renal was 87.2%; in the assay with COLO 205 colon, 89%; in the assay with DU-145 prostate it was 88.4%.

With `Nc1ccc(-c2nn3c(CCC(=O)c4nc5ncccc5[nH]4)nnc3s2)c(O)c1`, the growth with NCI-H23 lung was 83.1%; with NCI-H322M lung, 87.5%; in the assay on HOP-62 NSCLC, 85.7%; in the assay with HOP-92 NSCLC, 85.4%; in the assay on NCI-H522 lung, 81.2%; in the assay with A549/ATCC NSCLC, 89.6%. The growth was 99.2% in the assay with 786-0 renal, 99.6% with COLO 205 colon and 96.5% in the assay on DU-145 prostate.

For the compound `O=C(c1nc2ccccc2[nH]1)C1C(c2ccc(F)cc2)C2CC3CCCCC3N2[C@@]12C(=O)Nc1ccc(Cl)cc12` (some centres undefined), the growth is 57.2% in the assay on NCI-H23 lung; 60.6% with NCI-H322M lung; 71.8% in the assay with HOP-62 NSCLC; 44.2% in the assay with HOP-92 NSCLC; 57.3% in the assay with NCI-H522 lung; 29.3% in the assay on A549/ATCC NSCLC. Also, the results for the growth in the assay with 786-0 renal, with COLO 205 colon and in the assay with DU-145 prostate were 48.3%, 40.3% and 60.5%, respectively.

On to `COc1ccc(-n2c(C(O)c3ccccc3)nn(CN3CCOCC3)c2=S)cc1` (centres undefined), for which the growth in the assay with NCI-H23 lung is 99.4%; in the assay on NCI-H322M lung, 104%; with HOP-62 NSCLC, 101%; in the assay on HOP-92 NSCLC, 82.6%; with NCI-H522 lung, 89.9%; in the assay with A549/ATCC NSCLC, 103%. Besides, the growth in the assay with 786-0 renal is 106%; with COLO 205 colon it was 112%; with DU-145 prostate, 109%.

On to `O=C(c1ccccc1)N(CCc1ccc(Cl)cc1)C(=S)N(C(=O)c1ccccc1)c1ccccc1`, for which the growth was 92.7% in the assay with NCI-H23 lung; 111% in the assay on NCI-H322M lung; 118% in the assay with HOP-62 NSCLC; 71% with HOP-92 NSCLC; 105% with NCI-H522 lung; 97.3% with A549/ATCC NSCLC. Further, the growth with 786-0 renal is 97.6%; with COLO 205 colon, 150%; with DU-145 prostate it was 83.9%.

On to `O=C1c2ccccc2C(=O)c2c1ccc1[nH]c(CCl)nc21`, for which the growth with NCI-H23 lung was 15%; with NCI-H322M lung, 62.5%; in the assay with HOP-62 NSCLC, 25.3%; in the assay with NCI-H522 lung, -31.5% (active); in the assay with A549/ATCC NSCLC, 43.8%; in the assay with 786-0 renal, 28.9%. Moreover, the growth in the assay on COLO 205 colon was 29.1%; in the assay on DU-145 prostate it was 17.1%.

Consider `O=C(NC(=S)Nc1cccc(NC(=S)NC(=O)c2ccccc2)c1)c1ccccc1`, for which the growth in the assay with NCI-H23 lung is 69.1%; in the assay on NCI-H322M lung, 89%; with HOP-62 NSCLC, 52.5%; with HOP-92 NSCLC it was 34.8%; with NCI-H522 lung it was -9.46% (active); in the assay on A549/ATCC NSCLC, 57.6%. Further, the growth with 786-0 renal is 76.5%; in the assay with COLO 205 colon, 56.5%; in the assay on DU-145 prostate, 77.5%.

Regarding `CC(=O)c1ccc(Nc2nc(NCCO)nc(Nc3ccc(Cl)cc3)n2)cc1`, the growth in the assay with NCI-H23 lung was 99.1%; with NCI-H322M lung, 97.1%; in the assay with HOP-62 NSCLC, 100%; with HOP-92 NSCLC, 86.4%; in the assay on NCI-H522 lung, 81.2%; with A549/ATCC NSCLC it was 85.6%. Moreover, the growth in the assay with 786-0 renal is 104%; in the assay with DU-145 prostate it was 94.8%.

For the compound `COc1ccc(C2C3=C(COC3=O)N(CCO)c3cc4c(cc32)CCC4)cc1` (centres undefined), the growth is 87.2% with NCI-H23 lung; 96.2% in the assay on NCI-H322M lung; 51.5% with HOP-62 NSCLC; 70.8% with HOP-92 NSCLC; 37.8% in the assay with NCI-H522 lung; 46.6% in the assay with A549/ATCC NSCLC. Further, the growth in the assay with 786-0 renal was 54.8%; with COLO 205 colon, 52.1%; with DU-145 prostate, 78.5%.

As to `O=c1oc2ccc(Cl)cc2c(=O)n1-c1ccc(F)cc1F`, the growth in the assay on NCI-H23 lung was 7.47% (active); in the assay on NCI-H322M lung, 3.62% (active); in the assay with HOP-62 NSCLC, 4.11% (active); in the assay on HOP-92 NSCLC it was -22.9% (active); with NCI-H522 lung, -23% (active); with A549/ATCC NSCLC it was 4.94% (active). Further, the figures for the growth with 786-0 renal, with COLO 205 colon and in the assay with DU-145 prostate were 9.41% (active), 64.9% and 18.7%, respectively.

With `CC(C)CCOc1ccc(-c2n[nH]c(C(F)(F)F)c2-c2cncc(C#N)c2)c(O)c1`, the growth is -0.157% (active) in the assay on NCI-H23 lung; 12.4% in the assay on NCI-H322M lung; 5.79% (active) in the assay with HOP-62 NSCLC; -27.9% (active) in the assay with HOP-92 NSCLC; -6.89% (active) in the assay on NCI-H522 lung; 10.4% in the assay with A549/ATCC NSCLC. Besides, the growth is 17.1% with 786-0 renal, 49% in the assay on COLO 205 colon and 18% with DU-145 prostate.
